Source: PubChem BioAssay
The full list was thinned out, with hits kept by preference.
Pf Dd2 growth: blocks in vitro growth of P. falciparum Dd2 | AID 1347417 | Potency, µM (doses to about 28.9 µM), usual class: inhibitors | P. falciparum Dd2 growth, SYBR Green, 72 h | 120,000 tested, 4.3% active; active = well fitted inhibition curve with a large enough effect; also: nearly all actives have a fitted effect of over 65% in size
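Infected erythrocytes (Dd2, 0.3% parasitemia, 2.5% hematocrit final) are added to compound in RPMI-1640/Albumax II medium, grown 72 h at 37C in low oxygen, then lysed with saponin/Triton-X containing SYBR Green and read by fluorescence.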
Each line names hits and unclear results; the compound was inactive in the other large screens.

O=C(NCc1nnc2n1C(C(=O)NCc1ccc(F)cc1)CC2)c1ccc(Cl)cc1Cl (configuration not stated)	none
COc1ccc(-c2nc(C)nc3c2CN(C(=O)c2ccc(F)cc2)CC3)cc1	none
COc1ccc(NC(=O)N2CCC(Oc3ncccc3C(=O)N3CCOCC3)C2)cc1F (configuration not stated)	none
Cc1ccc(C(C)C)c(OCC(=O)Nc2nc3c(s2)CCCC3)c1	none
COc1ccccc1CCC(=O)NCc1nnc2ccc(-c3ccc(C)c(C)c3)nn12	none
O=C1NCCCCCN(C(=O)NCc2ccc(F)cc2)[C@H]2CCCC[C@@H]12	none
Cc1c(CC(=O)NC2CCOC2=O)c2c(n1Cc1ccccc1F)CCCC2=O (configuration not stated)	none
C[S+](=O)([O-])N1Cc2ccccc2CC2(CCCN2Cc2ccncc2)C1 (configuration not stated)	none
Cc1cccc(C(=O)N2CCC(C(NC(=O)c3ccccc3Cl)C(=O)NCC(C)C)CC2)c1 (configuration not stated)	none
COc1ccc(-n2nc(C3CCCN(CCC(C)C)C3)[nH]c2=O)cc1 (configuration not stated)	none
COc1ccc(-c2cnc([C@@H]3COCCN3Cc3ccc(NC(C)=O)cc3)[nH]2)cc1	none
CCC(=O)N1Cc2ccccc2CC2(CCN(CCc3ccc(C)cc3)CC2)C1	Pf Dd2 growth 8.9µM
CC(C)(C)C1CCC2(CC1)NC(=O)N(CC(=O)NCCCc1ccccc1)C2=O (configuration not stated)	none
FC(F)(F)CN1C2CCC1CN(c1ccc(C(F)(F)F)cn1)C2	none
COc1ccc(CCNC(=O)Cn2cccc2-c2nc(-c3ccc4c(c3)OCO4)no2)cc1OC	none
COCCCNc1nc(NCc2cccc(Cl)c2)c2cnn(C)c2n1	none
CC(c1cccs1)N(C)Cc1cccc(C(F)(F)F)c1 (configuration not stated)	none
CC(C)CN1CCN(C(=O)C2CCCN(S(=O)(=O)c3cn(C)cn3)CCC(=O)NCC2)CC1 (configuration not stated)	none
CN1CC(c2ccccc2)CC2(CCN(C(=O)CCCn3ccnc3)CC2)C1 (configuration not stated)	Pf Dd2 growth 13µM
COc1ccc(C(=O)N2CCC(n3c(=O)[nH]c4ccccc43)CC2)cc1	none
COc1ccccc1OCc1cc(C(=O)NCc2cnc(C)cn2)n[nH]1	none
O=C(CCCc1ccccc1)Nc1cccc(-c2nnc3n2CCCC3)c1	Pf Dd2 growth 4.5µM
Cc1ccc(C(=O)N2CCCCC23Cc2ccccc2NC3=O)cc1 (configuration not stated)	none
CCc1cc(NCC(O)CN2CCCC2)ncn1 (configuration not stated)	none
CCOC(=O)C1=C(C)N=C2SC=C(CC(=O)Nc3ccc(C)c(C)c3)N2C1c1cccc(OC)c1 (configuration not stated)	Pf Dd2 growth 8.9µM
CC1=C[C@@H](CNCc2ccccn2)[C@H](C(C)C)C[C@H]1Cc1nnc(-c2ccccc2)o1	Pf Dd2 growth 3.5µM
CCn1ncc(N2CCCC(CC(=O)NCCc3cccs3)C2)cc1=O (configuration not stated)	none
CN1C(=O)[C@@H]2C[C@@H](CN2Cc2ccccc2)Oc2ccccc21	none
Cc1ccc(F)c(OCC(=O)c2ccc3c(c2)N(C(C)C(=O)NCc2ccco2)C(=O)CO3)c1 (configuration not stated)	none
COc1ccc(NC(=O)CC2Nc3ccccc3NC2=O)cc1 (configuration not stated)	none
Cc1ccc(-n2c(C3CCN(C(=O)c4cc(Cl)ccc4F)CC3)n[nH]c2=O)cc1	none
O=C(NCc1ccc(Cl)nc1)c1cc2cccnn2n1	none
COc1cc2c(=O)c(C(=O)c3ccc(C)c(C)c3)cn(Cc3ccc(F)cc3)c2cc1OC	Pf Dd2 growth 4.47µM
CCN(C(=O)CSc1nc2ccccc2nc1Cc1ccccc1OC)c1ccccc1	none
O=C(NC1CCOCC1)c1ccc2c(c1)OCCN(c1ccccc1)C2	none
COc1ccc(OC)c(NC(=O)Cn2cnc3sc(C)c(S(=O)(=O)N4CCN(c5ccccc5OC)CC4)c3c2=O)c1	Pf Dd2 growth 11µM
CCc1ccc(C(=O)NC2CCN(c3cnn(C)c(=O)c3)CC2)cc1	none
CN(C)C[C@@H]1CN(Cc2ccccc2)C[C@H]1NC(=O)c1cnn(C)c1	none
COc1ccccc1CNC(=O)c1ccc2c(c1)N(Cc1ccc(C)cc1)CCS2	Pf Dd2 growth 10µM
CCS(=O)(=O)N(C1CC1)C1CCOC2(CCN(C(=O)c3ccc(F)cc3)CC2)C1 (configuration not stated)	none
COC(=O)c1c(NC(=O)c2ccc(S(=O)(=O)N3CCCCC3)cc2)sc2c1CCN(C)C2	Pf Dd2 growth 10µM
Cc1ccc(C(=O)N[C@H]2CO[C@H]3[C@@H]2OC[C@@H]3n2cc(CC3CCCCC3)nn2)cc1	none
CS(=O)(=O)N1CCC(C2CCN(C(=O)CC3=CCCCC3)C2)CC1 (configuration not stated)	none
CCOC(=O)c1c(NC(=O)c2ccc(OC)c(OC)c2)sc2c1CCCCC2	none
Cn1cnc2cc(-c3ccc(F)cc3)cc(C(=O)NCCc3ccccn3)c21	none
COc1ccc(-c2nc(-c3c(C)noc3C)cc3cc(C(C)C)oc23)cn1	Pf Dd2 growth 8.91µM
CN1CCC2(Cc3ccccc3CN(C(=O)CCC(=O)O)C2)C1 (configuration not stated)	none
O=C(Nc1ccc2c(c1)OCCO2)N1CCC(Cc2nc(-c3cccnc3)n[nH]2)C1 (configuration not stated)	Pf Dd2 growth 3.5µM
COc1ccc(N2CCN(C(=O)CSc3n[nH]c(-c4ccccc4Cl)n3)CC2)cc1	none
CCC(=O)N1CCC(N2CC(OCC3CC3)C23CCOCC3)CC1 (configuration not stated)	none
COCC(=O)NC1CCC12CCN(C(=O)c1ocnc1C)CC2 (configuration not stated)	none
CCCN1CCC2(CCN([S+](=O)([O-])c3cccs3)CC2)Oc2ccccc21	Pf Dd2 growth 11µM
C=CCC1(C(=O)O)CCCN(Cc2cc3c(cc2OC)OCO3)C1 (configuration not stated)	none
CCc1ccc(C2CC(=O)c3c([nH]c(C(=O)OCCOc4ccccc4)c3C)C2)cc1 (configuration not stated)	Pf Dd2 growth 5.01µM
COc1ccccc1Nc1c2c(nc3ccc(NC(=O)c4ccccc4F)cc13)CCCC2	Pf Dd2 growth 3.55µM
Cc1nc(CCNS(=O)(=O)c2cccs2)no1	none
O=C(Cn1nc2c(cc1=O)CCCC2)Nc1nc(-c2ccccn2)cs1	none
CNC(=O)[C@@H]1CN(C(=O)c2cc(Cl)ccc2F)C[C@H]1COC	none
CN(C)C(=O)c1cc2c(s1)CCC(C(=O)N1CCN(c3ccccc3)CC1)C2 (configuration not stated)	none
O=C(Nc1cccc2ccccc12)O[C@@H]1CO[C@H]2[C@@H]1OC[C@@H]2n1nnnc1Sc1ccccc1	none
Cc1ccc(C(=O)N2CCC(n3cc(-c4nc(-c5ccccc5)no4)nn3)C2)cc1C (configuration not stated)	none
COc1cccc(C(=O)c2cn(CC(=O)NCCc3ccccc3)c3nc(C)ccc3c2=O)c1	none
COCC1(CNc2cc(C3CC(O)C3)nc(C)n2)CCCC1 (configuration not stated)	none
CC(C)CCN1CCC(N2CCN(S(=O)(=O)c3cc(F)cc(F)c3)CC2)C1=O (configuration not stated)	none
CCc1noc(-c2cccn3c(CNC(=O)c4cccc(OC)c4)nnc23)n1	none
COc1ccc(C2C=C(c3ccccc3)Nc3nc(NC(=O)c4cccc([N+](=O)[O-])c4)nn32)cc1 (configuration not stated)	Pf Dd2 growth 8.9µM
Cc1ccc(S(=O)(=O)NC[C@H]2O[C@@H](CC(=O)N3CCCC3)[C@H](O)[C@@H]2O)cc1	none
CCc1cn(C[C@H](NCCC(C)C)C(=O)O)c(=O)[nH]c1=O	none
Cc1ccc(C)c(Cn2c3ccccc3c3cnn(CC(=O)N4CCCCC4)c(=O)c32)c1	none
CCCCNC(=O)c1ccc2c(c1)N(S(=O)(=O)c1ccccc1F)CC2	none
Cn1ncc2c(NCc3noc(-c4cccs4)n3)nc(C(C)(C)C)nc21	none
CCOc1ccccc1NC(=O)c1c(NCc2ccc(OC)c(OC)c2OC)sc2c1CCC(C)C2 (configuration not stated)	none
CCNC(=O)[C@@H]1C[C@H](NC(=O)c2cc(C)nn2C)CN1C(=O)c1cc[nH]c1	none
